D2 PAM-1 – Beta-Arrestin HTS for Positive Allosteric Modulators of the Human D2 Dopamine Receptor: Potentiators. D(2) dopamine receptor (Homo sapiens), P14416. DiscoveRx D2 beta-arrestin cells, luminescence, 90 min; 100% = 57 uM dopamine signal. potentiation, % (concentration not given with the values). 0.23% of 360,000 active. AID 624464, 2012; in the data active = potentiation above about 50%; inconclusive = mostly about 30% to 49%
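PathHunter beta-arrestin assay in DiscoveRx D2 cells. Compounds were added with an EC20 of dopamine (50 nM final) for 90 min at 37 deg C. Luminescence was read 1 h after detection reagent, with 57 uM dopamine as the EC100 control.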
D2 ag-1 – HTS Assay for Allosteric Agonists of the Human D2 Dopamine Receptor: Primary Screen for Agonists. D(2) dopamine receptor (Homo sapiens), P14416. HEK293 T-REx D2 cells, calcium flux agonist mode. activation, % at 2 µM. 0.53% of 340,000 active;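 active = activation over 3 SD above normal in the single-dose calcium agonist read, cut at about 30% in these data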
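HEK293 Trex D2 cells, tetracycline-induced, o/n 30 C 5% CO2; no-wash Ca dye, RT 30–90 min; 10-cycle baseline, 23 nl cpd added, kinetic Ca read 180 s; agonist hits = positive Ca response.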
D2 ag-2 – Beta-Arrestin HTS for Positive Allosteric Modulators of the Human D2 Dopamine Receptor: Agonists. activation, % (no concentration beside the values). 0.084% of 360,000 active. DiscoveRx PathHunter D2 beta-arrestin, luminescence, 90 min; 100% = 57 uM dopamine signal. D(2) dopamine receptor (Homo sapiens), P14416. AID 624465, 2012; in the data active = activation above about 40%; inconclusive = between about 15% and that limit
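DiscoveRx PathHunter D2 beta-arrestin cells (2,100/well) attached overnight, then compound-stimulated 90 min at 37 C in HBSS/10 mM HEPES/0.1% Tween-20 buffer; beta-galactosidase complementation read by luminescence after 1 h at ambient temperature. Dopamine 57 uM final (EC100) as control.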
D2 antag – HTS Assay for Allosteric Antagonists of the Human D2 Dopamine Receptor: Primary Screen for Antagonists. D(2) dopamine receptor (Homo sapiens), P14416. HEK293 TREx D2 cells, calcium flux, dopamine EC80. inhibition, % at 10 µM. 2% of 340,000 active; in the data active = inhibition above about 30%; inactive = below that, where a call was filed
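Dopamine at EC80 is the agonist stimulus; test compounds precede it by 180 s. Calcium flux read kinetically in a force-coupled, inducible HEK293 T-REx D2 cell line.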
D2 PAM-2 – HTS Assay for Positive Allosteric Modulators of the Human D2 Dopamine Receptor: Primary Screen for Potentiators. HEK293 T-REx D2, calcium flux, EC20 dopamine potentiation. 0.34% of 340,000 active. AID 485347, 2010. potentiation, % at 10 µM. D(2) dopamine receptor (Homo sapiens), P14416;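 active = potentiation over 3 SD above the plate norm, cut at about 30% in these data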
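Cells plated with tetracycline inducer and held overnight at 30 C; calcium dye loaded 30–90 min at room temperature; baseline taken, compound added and read 180 s; EC20 dopamine then added and read 180 s.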
D3 arrestin ag – qHTS of D3 Dopamine Receptor Agonist: D3 Dopamine Receptor B-arrestin Agonist Confirmatory Assay; shares compounds with D2 ag-1; DiscoveRx D3 beta-arrestin cells, luminescence, 90 min; Potency, µM (doses to about 76.9 µM), hits mostly activators; 4% of 2,300 active; also: nearly all actives have a fitted effect of over 70% in size
Target sequence (P35462 whole entry, looked up): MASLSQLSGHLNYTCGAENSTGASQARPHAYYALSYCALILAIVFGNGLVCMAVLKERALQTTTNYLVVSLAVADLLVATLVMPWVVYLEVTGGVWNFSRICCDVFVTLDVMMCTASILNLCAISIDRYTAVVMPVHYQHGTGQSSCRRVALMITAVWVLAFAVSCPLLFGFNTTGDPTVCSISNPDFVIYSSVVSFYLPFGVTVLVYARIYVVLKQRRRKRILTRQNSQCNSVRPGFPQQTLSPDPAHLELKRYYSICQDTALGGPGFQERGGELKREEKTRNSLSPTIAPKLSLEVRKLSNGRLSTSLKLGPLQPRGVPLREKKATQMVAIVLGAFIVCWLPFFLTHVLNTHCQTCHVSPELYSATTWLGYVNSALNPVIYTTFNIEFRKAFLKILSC
D2 ag-3 – qHTS of D3 Dopamine Receptor Agonist: D2 Dopamine Receptor B-arrestin Agonist Counterscreen; shares compounds with D2 ag-1; DiscoveRx PathHunter D2 beta-arrestin, luminescence, 90 min; response scale: percent relative to full dopamine signal; Potency, µM (titrated, usually from 76.9 µM), hits mostly activators; 5.9% of 2,300 active; also: nearly all actives have a fitted effect of over 70% in size
A number is an active result; 0 = inactive; ? = inconclusive; - = no result shown. Compounds with a hit are over-represented: about 2.4% of the library has one in this group of screens. Unless noted, calls follow the shape of the dose curve; as a rule, active = well fitted activation curve with a large enough effect; inconclusive = small, poorly fitted or top-dose-only effect; inactive = flat fitted curve, though single readings scatter.

SMILES	D2 PAM-1	D2 ag-1	D2 ag-2	D2 antag	D2 PAM-2	D3 arrestin ag	D2 ag-3
N/C(=N\OC(=O)c1ccco1)c1cccc(Br)c1	0	0	0	0	0	-	-
COc1ccc(N2CCN(C(=O)CCCNC(=O)Cn3cnc4sc(C)c(C)c4c3=O)CC2)cc1	0	44.5	0	0	0	0	0
CCCCNC(=O)CCC(=O)Nc1ccc2nc(N3CCN(C)CC3)cc(C)c2c1	0	0	0	0	0	-	-
Cc1cc(OCC(O)CN2CCN(c3ccccn3)CC2)cc(C)c1Cl (stereo not given)	0	46.1	?	43.2	0	6.31µM	?
COc1ccc(C(C(=O)NC2CCCCC2)N(C(=O)CCl)c2ccc(C)cc2)cc1 (stereo not given)	0	0	0	0	0	-	-
Cc1cc(C)nc(-n2nc(C)c3c2NC(=O)CC3c2cc(F)ccc2F)n1 (stereo not given)	-	0	-	-	0	-	-
CC1CN(C(=O)CNC(=O)Cc2cccc3ccccc23)CC(C)O1 (stereo not given)	0	0	0	0	0	0	0
COC(=O)[C@H]1C[C@H](OC(=O)NCc2ccccc2F)[C@@]2(O)CN(S(=O)(=O)c3ccc(C)cc3)CC2[C@H]1C(=O)OC (stereo not given in full)	0	-	0	-	-	-	-
O=C(NC(Nc1nc2ccc([N+](=O)[O-])cc2s1)(C(F)(F)F)C(F)(F)F)c1cccnc1	0	0	0	0	0	0	0
O=C(Cn1cc(SCc2ccc(Br)cc2)c2ccccc21)N1CCCCC1	-	0	-	-	0	-	-
COc1ccc2[nH]c(=O)c(CN(CCc3ccccc3)Cc3nnnn3CC3CCCO3)cc2c1 (stereo not given)	0	0	0	0	0	?	0
CC(C)c1cccc(C(C)C)c1OC(=O)[C@H]1OC(c2ccc(Br)cc2)=C[C@@H]1c1ccc(Br)cc1	0	0	0	0	0	0	0
CN(c1ccccc1)c1nc(N)c([N+](=O)[O-])c(N2CCCCCC2)n1	0	0	0	0	0	-	-
O=C(CCC1CCCC1)NNC(=O)c1ccc(F)cc1	0	0	0	0	0	0	0
Cc1ccc(NC(=O)N2CCCC(c3ccccc3)C2)cc1 (stereo not given)	0	-	?	-	-	0	0
O=C(CSc1nnc(-c2ccco2)n1CC1CCCO1)N1CCCCC1 (stereo not given)	0	0	0	0	0	-	-
O=C(NCCS(=O)(=O)N1CCN(c2cccc(Cl)c2)CC1)C1CCCC1	0	0	0	0	0	-	-
CCOC(=O)C1CCN(S(=O)(=O)c2ccc3c(c2)NC(=O)C(C)C(=O)N3)CC1 (stereo not given)	0	0	0	-	0	-	-
Cc1ccc(S(=O)(=O)N(CC(=O)NCc2ccco2)C2CCCCC2)cc1	0	0	0	0	0	-	-
Cc1ccccc1C(=O)NCC(=O)NNC(=O)CCN1CCN(c2ccccc2)CC1	0	82	0	72	0	?	?
COc1ccccc1NC(c1ccc(Cl)cc1)c1nnc(-c2cccc(F)c2)o1 (stereo not given)	-	0	-	-	0	-	-
CC1(C)CC(=O)c2cc(-c3nc(-c4ccc(Cl)cc4)cs3)c(=O)n(-c3ccc(F)cc3)c2C1	-	0	-	-	0	-	-
Cc1ccc2nc3cc([N+](=O)[O-])cc([N+](=O)[O-])c3cc2c1	0	0	0	0	-	-	-
COc1ccc(NC(=O)c2ccc(CN3CCN(c4ccccc4)CC3)cc2)cc1	0	86.4	?	82.4	0	0	14.1µM
CCOC(=O)C1=C(C)N(CCCCCC(=O)O)C(=O)NC1c1cccc([N+](=O)[O-])c1 (stereo not given)	0	0	0	0	0	-	-
CCOc1ccccc1NC(=O)CSc1nc2c(sc3ccccc32)c(=O)n1CCCC(=O)NC1CCCC1	-	0	-	-	0	-	-
NC(=O)COC(=O)[C@@H]1CC(O)CN1S(=O)(=O)c1ccc2c(c1)OCCO2 (stereo not given in full)	0	0	0	0	0	-	-
